# Shown are actives, neighbours in structure and some others; about 6.1% of the full set was active somewhere.
# D1 antag: Antagonist of Human D 1 Dopamine Receptor: qHTS. activity change, negative = inhibition, % at 10 µM. HEK293 TREx D1 cells, calcium flux, dopamine EC80; hits give low values. 3.2% of 360,000 active. D(1A) dopamine receptor (Homo sapiens), P21728; in the data active = activity change below about -30%; also: % is scaled to controls: 0 for no effect and ±100 for the full control effect
# Target sequence (P21728 whole entry, looked up): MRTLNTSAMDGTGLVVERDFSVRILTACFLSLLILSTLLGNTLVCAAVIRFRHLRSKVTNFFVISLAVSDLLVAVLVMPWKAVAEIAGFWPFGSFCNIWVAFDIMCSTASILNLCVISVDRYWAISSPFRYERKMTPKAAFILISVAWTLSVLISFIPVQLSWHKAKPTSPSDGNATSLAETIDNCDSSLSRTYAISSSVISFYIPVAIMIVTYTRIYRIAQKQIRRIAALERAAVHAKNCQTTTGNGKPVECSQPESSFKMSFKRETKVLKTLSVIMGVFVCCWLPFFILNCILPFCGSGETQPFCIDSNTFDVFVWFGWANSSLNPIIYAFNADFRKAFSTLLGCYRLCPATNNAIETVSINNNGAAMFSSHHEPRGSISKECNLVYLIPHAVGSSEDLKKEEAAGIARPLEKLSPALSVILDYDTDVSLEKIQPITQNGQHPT
#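 Allosteric or orthosteric antagonism assessed as attenuation of the calcium response to EC80 dopamine, added 180 s after compound, in induced HEK293 Trex D1 cells loaded with no-wash calcium dye.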
# D3 ag: qHTS of D3 Dopamine Receptor Agonist: qHTS | D3R DiscoveRx beta-arrestin cells, luminescence, 90 min | max activation, % | 0.58% of 410,000 active | AID 652048, 2013; in the data active = max activation above about 30%; also: 0% is about no effect
#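 Agonist-mode cell screen: cells plated at 1500/well and incubated overnight at 37 °C, then exposed to library compounds for 90 min at 37 °C. Detection reagent was added for 30–60 min at room temperature, and luminescence was read.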
# ERG-DNA inh: qHTS for Small Molecule Inhibitors of the ERG Ets/DNA interaction | Transcriptional regulator ERG (Homo sapiens), P11308 | 0.028% of 370,000 active | AID 624246, 2012 | fluorescence polarization, His-ERG Ets domain / labelled DNA | Potency, µM (doses to about 76.9 µM), for the others: top-dose FP activity, negative = inhibition, hits mostly inhibitors; active = well fitted inhibition curve with a large enough effect in the polarisation, with a control signal flat; inconclusive = small, poorly fitted or top-dose-only effect, or effect the other way, or a change in a side signal; inactive = no such curve, though single readings can be large or run the other way; the % refers to the polarisation;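 also: polarization taken with two DNA probes labelled with fluorescein and Texas red; potency is read from the fitted curve at half-maximal effect; % of control where 0% means no effect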
#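 His-tagged ERG Ets domain (1 uM in the protein solution; 300mM KCl, 50mM Tris-HCl, 1mM EDTA, 1mM DTT, pH 7.5) received compound, then a probe mix of 5 nM fluorescein-DNA and 100nM Texas-615-DNA. Fluorescence polarization was read for both dyes.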
# D1 potentiator: Potentiators of Human D1 Dopamine Receptor: qHTS; D(1A) dopamine receptor (Homo sapiens), P21728; HEK293 TREx D1 cells, calcium flux, dopamine EC20 potentiation; potentiation, % at 10 µM; 0.036% of 360,000 active; AID 504651, 2011; in the data active = potentiation above about 30%; also: 0% is about no effect
# D1 agonist: Allosteric Agonists of the Human D1 Dopamine Receptor: qHTS; 1% of 360,000 active; D(1A) dopamine receptor (Homo sapiens), P21728; HEK293 T-REx D1 cells, calcium flux, agonist mode; activation, % at 2 µM; in the data active = activation above about 30%; also: 0% is about no effect
#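 Tetracycline-induced HEK293 TREx D1 cells, force-coupled to calcium signalling, were dye-loaded with a no-wash calcium kit. Compound was pin-added after a 10 s baseline. Fluorescence was read kinetically at 1 cycle/s for 180 s, with calcium rises flagged as agonism.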
# D3 antag: qHTS of D3 Dopamine Receptor Antagonist: qHTS; D(3) dopamine receptor (Homo sapiens), P35462; D3R cells, DiscoveRx beta-arrestin luminescence, antagonist mode; hits give low values; max response, negative = inhibition, %; 2.5% of 360,000 active; in the data active = max response below about -50%; inconclusive = no clear call, values can overlap the other calls; also: % is scaled to controls: 0 for no effect and ±100 for the full control effect
#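 Cells plated overnight at 1500 cells/well, then exposed to library compounds with dopamine controls for 90 minutes at 37 degrees C. DiscoveRx reagent added for 30–60 minutes at room temperature; luminescence read, quantitative HTS format.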
# * hit, by the source's call; ? = inconclusive; / = no result shown.
SMILES,D1 antag,D3 ag,ERG-DNA inh,D1 potentiator,D1 agonist,D3 antag
COCCNCCOc1ccc(C(C)(C)c2ccccc2)cc1,9,-29,3%,3,38*,-57*
OC(CN1CCC(c2c[nH]c3ccccc23)CC1)C(F)(F)F (stereo unspecified),-41*,-6,11%,-9,4,-63*
CN(C)P1(N(C)C)=Nc2c(c(N)nn2C)C(c2ccccc2)=N1,-3,-3,1%,-1,2,0
COc1ccc(C)cc1NC1=NC(C)(C)CS1,-10,2,4%,-2,7,12
CCOC(=O)c1cc(C)n(CCc2cnc[nH]2)c1C,-27,-11,3%,-7,16,3
COc1c(C)cc(C(=O)C2CCCN(Cc3cccc(O)c3)C2)cc1C (stereo unspecified),7,-19,10%,-8,4,-60*
Cc1ccc(N2CCN(CCc3ccccc3)CC2)cc1,-44*,-45,2%,-11,4,-66*
CCOC(=O)c1cc(CC)sc1/N=C/C1C(=O)NC(=S)NC1=O,1,5,16%,1,1,8
O=C1NC(=O)C(=Cc2ccccc2OCCOc2ccc([N+](=O)[O-])cc2)C(=O)N1,-19,-5,4%,-6,2,-17
COC(=O)CC1(Cc2ccccc2)C(=O)NC(=O)NC1=O,1,-1,-7%,-1,-2,0
CC(C)S(=O)(=O)N1Cc2ccccc2-n2nncc2C1,/,-8,/,/,/,0
O=c1[nH]c2ccccc2n1C1CCN(C(CCc2ccccc2)c2nnnn2-c2ccc3c(c2)OCCO3)CC1 (stereo unspecified),/,36*,/,/,/,98
Clc1cc(I)cc(Cl)c1NC1=NCCN1,/,-4,4%,/,/,-29
CN(CCc1ccccc1)Cc1c[nH]c2ccccc12,-66*,3,2%,-13,12,-19
O=C(Cc1c(Cl)cccc1Cl)N1CCN(Cc2ccccc2)CC1,24,-20,-3%,/,18,-51*
COc1ccc(-c2nc(CN3C(=O)CN=C(c4ccccc4Cl)c4cc(Cl)ccc43)c(C)o2)cc1OC,10,9,-1%,1,1,/
CCOC(=O)C(NC(=O)C(Cc1ccc(N(CCCl)CCCl)cc1)NC(C)=O)C(C)C (stereo unspecified),-3,0,-15%,0,2,-9
CC(Cc1ccc(O)cc1)NCC(O)c1cc(O)cc(O)c1 (stereo unspecified),-31*,/,-5%,/,/,/
COc1ccc(-n2c(O)c(/C(C)=N/Nc3ccccc3)c(=O)[nH]c2=O)cc1,-1,3,-17%,1,1,-5
C=CCN1CC[C@]23c4c5ccc(O)c4O[C@H]2[C@@H](O)C=C[C@H]3[C@H]1C5,/,-9,/,/,/,/
O=C(Nc1ccccc1)NC1CC2CCC(C1)N2 (stereo unspecified),5,0,-3%,3,0,-26
CC[n+]1c(-c2ccccc2)c2cc(N)ccc2c2ccc(N)cc21,/,6,16µM*,/,/,0
CCOP(=O)(OCC)C(NS(=O)(=O)c1ccccc1)C(Cl)(Cl)Cl (stereo unspecified),-33*,-3,0%,-1,1,-1
Oc1cc2c(cc1O)[C@H]1c3ccccc3CN[C@@H]1CC2,-87*,/,/,-3,67*,/
FC(F)(F)c1ccc(CNCCc2ccc3c(c2)OCO3)cc1,4,-3,6%,-2,35*,-7
SMILES,D1 antag,D3 ag,ERG-DNA inh,D1 potentiator,D1 agonist,D3 antag
Fc1ccc(CCNCc2ccc(Br)cc2)cc1,2,-17,5%,4,33*,-56*
COCCO[C@H]1CCC2C3CC=C4C[C@@H](O)CC[C@]4(C)C3CC[C@@]21C (stereo partly specified),/,23,12%,/,/,12
Cn1c(O)c(C(=NCCN2CCCCC2)c2ccccc2Cl)c(=O)n(C)c1=O,12,-1,5%,3,1,?
O=S(=O)(c1cc(Cl)cc(Cl)c1)N1Cc2cc(N3CCOCC3)ccc2-n2nncc2C1,/,6,/,/,/,2
C[C@@H]1CN([C@@H](C)CO)C(=O)CCCn2nncc2CO[C@H]1CN(C)C(=O)Oc1ccc2ccccc2c1,/,-3,/,/,/,0
Clc1ccc(CNCCc2ccc3c(c2)OCO3)cc1,2,-11,-11%,-10,19,-25
COc1ccc(CN2CCCC(C(=O)c3sccc3C)C2)cc1O (stereo unspecified),6,-20,2%,-9,1,-74*
CC(C)(C)c1cc([N+](=O)[O-])cc(C(C)(C)C)c1O,-36*,-4,-6%,-8,34*,-16
CCc1cccc(C)c1NC(=S)N1CC2CC(C1)c1cccc(=O)n1C2 (stereo unspecified),3,5,-13%,6,2,-10
C=CCn1c(O)c(/C=C/C=Nc2ccccc2)c(=O)[nH]c1=O,-3,4,/,-3,16,31
CC1=C[C@@H]2c3cccc4[nH]cc(c34)C[C@H]2N(C)C1,-37*,54*,-2%,-10,31*,-22
COC(=O)C1=C(c2cc3ccccc3o2)C[C@@H]2CC[C@H]1N2C(=O)NCCO,/,3,-5%,/,/,0
O=c1[nH]c(=O)n(C2CCCCCC2)c(O)c1C=NCC1CCCO1 (stereo unspecified),9,11,-1%,5,-1,-51*
Fc1ccc(CCNCc2cccc(Cl)c2)cc1,-8,-29,/,-12,42*,-56*
COC(=O)C1=C(c2ccc(F)cc2OCc2ccccc2)C[C@@H]2CC[C@H]1N2C(=O)NCCOc1ccccc1,-26,-1,-2%,-1,2,45
O=C(CNS(=O)(=O)c1ccc(Br)s1)N1CCC2(CC1)OCCO2,3,9,0%,-10,2,-55*
Clc1ccc2[nH]c3c(c2c1)CCNC3,-7,-17,-8%,-7,9,-70*
O=C1NC(=O)N(Cc2ccc(F)cc2)C(=O)/C1=C\c1ccc([N+](=O)[O-])s1,0,-13,68%,16,15,-55*

# From PubChem BioAssay
